# The whole screen tested about 52,000 compounds, of which about 4,300 (8.3%) were called active. This is one part of a sample in which actives are shown more often than they occur. A number with no mark means an inactive call. No stated cut-off is given here; in the data, active means survival mostly below about 52% (no sharp cut-off); inactive means mostly above about 56%.
# Tested on: DeltatarO mutant
# Experiment: S. aureus survival, RN4220 and DeltatarO strains – OD600, teichoic acid synthesis inhibitors, primary screen (AID 463173)
# Details: S. aureus RN4220 wild type/DeltatarO growth, OD600, 18 h, stronger effect = lower value, screened at 18.75 µg/mL (by protocol)
row,Compound,survival
1,CC(C)CCn1c(SCc2cccc(F)c2)nc2ccsc2c1=O,87%
2,Cc1ccc2oc(C(=O)Nc3nnc(CC(C)C)s3)cc(=O)c2c1,63%
3,CCS(=O)(=O)c1ncc(N(Cc2ccco2)Cc2ccccc2F)c(C(=O)Nc2cccc(Cl)c2)n1,60%
4,COc1cccc(Cn2nnc3c(=O)[nH]c(C4CCN(C(=O)c5ccccc5Cl)CC4)nc32)c1,14% (active)
5,Cc1cc(C)c(/C=C/c2onc(C)c2S(=O)(=O)N2CCC(C(=O)NCc3ccco3)CC2)c(C)c1,90%
6,C=Cc1ccc(Cn2c(C(=O)O)c(CNCc3ccccc3)c3ccc(C)cc32)cc1,120%
7,COc1ccc(-c2cc(C(=O)Nc3c(C)nn(Cc4ccc(C)cc4)c3C)no2)cc1OC,60%
8,CCCCN(CC)C(=O)C1CCC(CNS(=O)(=O)c2cccc3nsnc23)CC1 (centres undefined),83%
9,CCOC(=O)c1c(C)oc2c1c(O)c(N=O)c1ccccc12,18% (active)
10,CCc1nc2ccccc2n1CCCCOc1ccc(C)cc1,1% (active)
11,CCCCCNc1nc2c(-c3ccccc3)nnn2c2ccccc12,80%
12,CCOC(=O)c1c(C)[nH]c(C)c1S(=O)(=O)N(C)CC(=O)N1CCN(c2cccc(C)c2C)CC1,84%
13,CC(=O)N1CCc2cc(CNC(=O)Cc3ccc(F)cc3)ccc21,94%
14,COc1ccc(Cl)cc1C(=O)NCc1nc(-c2cccc(C)c2)no1,48%
15,CCN(c1ccccc1)S(=O)(=O)c1ccc(Cl)cc1,92%
16,Cc1ccccc1Nc1c(-c2cccs2)nc2cccc(C)n12,63%
17,Cc1cc(Cl)ccc1OCC(=O)N(Cc1sccc1C)C1CCS(=O)(=O)C1 (centres undefined),74%
18,CCOc1ccc(NCc2nc3ccccc3n2CCOc2ccc(C)cc2)cc1,1% (active)
19,COc1ccccc1-c1cc(C(=O)Nc2ccccc2C(F)(F)F)no1,71%
20,CN1CCN(C(=O)C(=O)Nc2c3c(nn2-c2cccc(Cl)c2)CSC3)CC1,76%
21,C=Cc1ccc(Cn2nc(-c3ccc(C)cc3)ccc2=O)cc1,35% (active)
22,Cc1ccc(-c2cn3c(n2)sc2cc(C(=O)NCCCN4CCCCC4)ccc23)cc1,-3% (active)
23,Cc1nc2nc(SCC(=O)NC3CCC(C)CC3)nn2c(C)c1Cc1ccccc1 (centres undefined),92%
24,COc1cc(CNCCCSc2nnnn2C)cc(Br)c1OC,81%

row,Compound,survival
1,COc1cc(NC(=O)C2CCN(c3nnc(C)c4c(C)n(-c5ccccc5)nc34)CC2)cc(OC)c1,87%
2,COc1cc(OC)c(N(C)C(=O)c2cc3c(s2)-c2ccccc2OC3)cc1Cl,60%
3,COc1cccc(/C=C2/SC(=O)N(C)C2=O)c1O,83%
4,CC(=O)Nc1ccc(-n2cc3c(c2-c2ccc(C)cc2)c(=O)n(C)c(=O)n3C)cc1,92%
5,Cc1c(Cl)cccc1Nc1nn2c(=O)c3ccccc3nc2s1,73%
6,CCCSc1ncc(Cl)c(C(=O)Nc2ccc(CC)cc2)n1,42% (active)
7,Cc1cccc(N(CC(=O)NCCSc2ccc(Cl)cc2)S(C)(=O)=O)c1C,38% (active)
8,CCOc1cccc(C2c3c(oc4ccccc4c3=O)C(=O)N2c2nc(C)c(C(=O)OC)s2)c1 (centres undefined),51%
9,O=S(=O)(c1ccc(Br)cc1)c1nnn2c1nc(NC1CCCCCC1)c1sccc12,63%
10,O=C(Nc1ccc(OC(F)(F)F)cc1)NC1COc2ccccc2C1 (centres undefined),0% (active)
11,Cc1ccc(NC(=O)Cn2c(=O)n(-c3ccc(C)cc3)c(=O)c3c2cnn3C)cc1,63%
12,COc1cccc2cc(C(=O)N3CCCCC3)c(=O)oc12,85%
13,Cc1ccc(CSC2=Nc3ccccc3C3=NC(CCC(=O)NCc4cccs4)C(=O)N23)c(C)c1 (centres undefined),76%
14,Cc1ccc(/C=C/C(=O)Nc2ccc3nc(N4CCC(C)CC4)cc(C)c3c2)cc1,122%
15,Cc1ccc2nc(NCc3ccc(F)cc3)c3nncn3c2c1,121%
16,Cc1cc(C)cc(OCC(=O)Nc2ccc(-c3nc4ccccc4s3)cc2)c1,68%
17,O=C(c1cc(S(=O)(=O)N2CCCC2)c[nH]1)N1CCN(c2cccc(Cl)c2)CC1,98%
18,Brc1cccc(Nc2nc3nonc3nc2NCc2ccco2)c1,6% (active)
19,Cc1ccc2oc(=O)c3cnn(CC(=O)Nc4cccc(C(F)(F)F)c4)c3c2c1,87%
20,COC(=O)CC1=C(C(=O)OC)C(c2ccc(C(=O)OC)cc2)C(C#N)=C(N)O1 (centres undefined),77%
21,COc1cccc(NC(=O)c2cn(C3CCCCC3)c(=O)c3c2c2ccccc2n3C)c1,75%
22,Cc1ccc2nc(NC(=O)c3ccc(S(=O)(=O)N4CCCc5ccccc54)cc3)sc2c1,144%
23,Cc1cccc(OCCn2nnc3sc4c(c3c2=O)CCCC4)c1,65%
24,COc1ccc(-c2noc(CSc3nc4ccccc4[nH]3)n2)cc1,51%

row,Compound,survival
1,Cc1nc(-c2ccc(Cl)cc2)sc1CCNC(=O)C(=O)Nc1ccccc1C#N,80%
2,N#CC(C#N)=Cc1cn(CCOc2ccc3c(c2)OCO3)c2ccccc12,98%
3,CCN(CC)S(=O)(=O)c1ccc(NC(=O)c2ccccc2)cc1,77%
4,COc1ccccc1CC(=O)Nc1ccc2nc(Nc3cccc(C(F)(F)F)c3)cc(C)c2c1,92%
5,Cc1cccc(Cn2cc(S(=O)(=O)c3ccccc3)c(=O)c3cc(F)c(N4CCOCC4)cc32)c1,72%
6,COC(=O)c1ccccc1NC(=O)c1nc(S(=O)(=O)Cc2cccc(C)c2)ncc1Cl,39% (active)
7,Cc1nc2cccnc2n1C1CCN(C(=O)Nc2ccc(Cl)cc2)CC1,81%
8,COc1ccccc1-c1nc(SCC(=O)c2ccccc2)n[nH]1,53% (active)
9,COc1ccc2c(c1)c1c(c(=O)n(Cc3ccccc3)c(=O)n1CC(=O)NCc1ccccc1Cl)n2C,72%
10,Cc1ccc(-c2nnn(CC(=O)N(CC(=O)NCC3CCCO3)C3CCN(Cc4ccccc4)CC3)n2)o1 (centres undefined),83%
11,CCOc1cc(C(=O)N(Cc2nc(-c3ccc(C)cc3)no2)C(C)C)cc(OCC)c1OCC,50% (active)
12,COCc1[nH]nc2c1C(c1ccc(F)c(F)c1)C(C#N)=C(N)O2 (centres undefined),74%
13,COc1ccccc1NC(=O)C1CCC(CNS(=O)(=O)c2ccc3c(c2)CC(C)N3C(C)=O)CC1 (centres undefined),58%
14,COc1cccc(N2CC(NC(=O)c3ccc4c(c3)OCO4)CC2=O)c1 (centres undefined),92%
15,Cc1cccc(-c2noc(CSc3nc(-c4ccc(F)cc4)cc(=O)[nH]3)n2)c1,83%
16,CC(C)(C)OC(=O)N1CCC(c2c(C(=O)N3CCN(c4ccccc4F)CC3)cnn2C(C)(C)C)CC1,68%
17,CCOc1ccccc1NC(=O)c1cccc2c1C(=O)N(C1CCCCC1)C2,92%
18,CCCCN(C)C(=O)CN1C(=O)CCn2nc(-c3cn(C)c4ccccc34)cc21,117%
19,CCCCCNC(=O)c1c[nH]c2ccc(S(=O)(=O)N3CCC(C)CC3)cc2c1=O,97%
20,COc1cccc(N=Nc2c(O)[nH]c(=O)[nH]c2=O)c1,101%
21,O=C(NC1CCCCCC1)C1c2ccccc2C(=O)N1Cc1ccc(F)cc1 (centres undefined),111%
22,CCc1ccc(-n2nc(C)c3c(C)cc(=O)n(CC(=O)Nc4cc(Cl)ccc4OC)c32)cc1,52% (active)
23,Cc1ccc(-n2c(SCC(=O)NC(C)(C)C)nc(O)cc2=O)cc1,107%
24,NNC(=O)CNC(=O)c1cccs1,79%

row,Compound,survival
1,O=C(Cn1c(C(=O)N2CCOCC2)cc2sccc21)c1ccccc1,99%
2,CCCOc1cccc(C(=O)NCc2cccnc2)c1,81%
3,CC(NC(=O)c1ccc(NC(=O)c2nsc3ccccc23)cc1)c1ccccc1 (centres undefined),84%
4,O=C(CSc1nc2c([nH]c3ccccc32)c(=O)n1-c1cccc(Cl)c1)N1CCc2ccccc21,73%
5,CCc1ccc(OCC2c3cc(OC)c(OC)cc3CCN2C(=O)COc2ccccc2)cc1 (centres undefined),91%
6,Cc1ccc(CN2CCC(CNc3ncnc4onc(-c5ccc(F)cc5)c34)CC2)cc1,-2% (active)
7,Cc1ccc(NC(=O)c2ccc(-c3cccc(Cl)c3C)o2)cc1,1% (active)
8,CC(=O)c1cc(-c2ccc(F)cc2)n(CCC(=O)NCc2ccccc2C)c1C,81%
9,O=C(c1ccc2c(c1)N(Cc1ccccc1)C(=O)c1ccccc1S2(=O)=O)N1CCCCCC1,70%
10,O=C(Cn1c(=O)c(C(F)(F)F)nc2ccccc21)Nc1cccc(Br)c1,99%
11,COc1ccc(Nc2cc(C)c3ccccc3n2)cc1,96%
12,CN(C1CCCCC1)S(=O)(=O)c1ccc(F)c(C(=O)Nc2ccc(C(F)(F)F)cc2)c1,83%
13,Cc1ccc2nc(-c3ccc(Cl)c(NC(=O)c4cccc([N+](=O)[O-])c4C)c3)oc2c1,126%
14,Cc1ccc(-n2nc(C(=O)N(C)c3ccccc3Cl)c3c4ccccc4n(C)c3c2=O)cc1,88%
15,Cc1ccc(C(=O)Nc2ccc3oc(-c4cccnc4)nc3c2)cc1,83%
16,Cc1ccc(-n2ncc(C(=O)NCc3ccco3)c2C2CCN(C(=O)OC(C)(C)C)CC2)c(C)c1,25% (active)
17,COc1ccc2c(Sc3ccccc3)c(C(=O)N3CCC(C)CC3)[nH]c2c1,69%
18,O=C(c1cccc(Cl)c1)N(Cc1ccco1)Cc1ccccc1Cl,32% (active)
19,O=C(NCCO)C(=O)NCC(c1ccc2c(c1)OCO2)N1CCOCC1 (centres undefined),75%
20,COc1ccccc1N1CCN(CCCNC(=O)c2cnn(-c3cccc(Cl)c3)c2C2CCN(C(=O)OC(C)(C)C)CC2)CC1,87%
21,CC(C)c1ccc2c(c1)-c1ccccc1S(=O)(=O)N2CC(=O)N1CCCCC1,85%
22,CCOc1ccc(N(C)C(CNS(=O)(=O)c2ccccc2)c2ccccc2)cc1 (centres undefined),87%
